Most compounds without a hit are left out; they make up all but 0.65% or so of the library.
ugtP null kill: growth inhibition of S. aureus ugtP deletion strain | S. aureus RN4220 ugtP deletion, OD600 growth, 16 h | growth inhibition, % (test concentration not listed) | 330,000 compounds, 0.54% hits | AID 1259309; in the data active means growth inhibition above about 68%;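 further: plate controls were untreated wells for no effect and antibiotic for full effect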
RN4220 kill: kills Staphylococcus aureus RN4220; S. aureus RN4220 growth, OD600, 16 h; inhibition, % (concentration not given with the values); 330,000 compounds, 0.33% hits; AID 1259311; in the data active means inhibition above about 85%;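 further: plate controls were untreated cells for no effect and reference antibiotic for full effect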
BJeLR viability: kills HRASV12-expressing BJeLR cells; BJeLR (HRASV12) viability, CellTiter-Glo ATP luminescence, 48 h; 300,000 compounds, 0.17% hits; inhibition, % (test concentration not listed); in the data active means inhibition above about 50%
Numbers without * were called inactive; . = no result given.

SMILES	ugtP null kill	RN4220 kill	BJeLR viability
CC(C(=O)N1c2ccc(F)cc2CCC1C)N1C(=O)c2ccccc2C1=O (stereo not given)	-3	4	2
Cc1ccc(CN(C)CC(=O)NC(C)c2ccccc2)cc1 (stereo not given)	6	0	-3
Cc1cnc(NC(=O)c2cc3c(C)nn(-c4ccccc4)c3s2)s1	-3	9	5
COc1ccccc1N=Nc1ccc(O)c2ncccc12	-18	5	23
O=C(CCN1C(=O)/C(=C/c2ccccc2Cl)SC1=S)NC1=NCCS1	87*	3	-3
CC(SCc1ccccc1)C(=O)Nc1ccc(F)cc1 (stereo not given)	4	8	0
CCn1nc(-c2ccccc2)nc2c(=O)n(C)c(=O)nc1-2	100*	95*	0
O=C(c1ccc2c3n(nc2c1)-c1ccccc1CO3)N1CCCCC1	0	0	60*
CCC(=O)NCc1cc(-c2nn(C)c(=O)c3ccccc23)ccc1C	9	6	8
CCOc1ccc2nc(NC(=O)c3ccoc3C)sc2c1	-38	2	81*
CC1(C)[C@@H](O)CC[C@]2(C)[C@H]3C(=O)C=C4[C@@H]5C[C@@](C)(C(=O)O)CC[C@]5(C)CC[C@@]4(C)[C@]3(C)CC[C@@H]12	.	.	-1
CC(=O)c1c(C)n(-c2ccc(Br)cc2)c2ccc(O)cc12	8	5	-5
CCc1sc(C(=O)NNC(=O)CNC(=O)c2ccccc2F)cc1C	3	1	.
O=Cc1[nH]c2ccccc2c1N(C(=O)CCl)c1ccc([N+](=O)[O-])cc1	.	.	111*
Cc1ccccc1C(=O)NC(=S)Nc1ccccc1N1CCCC1	85*	0	0
C=CCSc1nc2c(c(C3CC=CCC3)c1C#N)CCC2 (stereo not given)	97*	-4	-9
COC(=O)C1=C(c2cccc(C#N)c2)CC2CCC1N2C(=O)NCCCOC(C)C (stereo not given)	-3	-1	.
CCC(Cc1ccccc1)NCc1c(C(=O)O)c(C)n(Cc2ccccc2)c1C (stereo not given)	-3	0	-2
Cc1ccc(CS(=O)Cc2ccc(C(=O)N3CCN(c4ccc(F)cc4)CC3)o2)cc1 (stereo not given)	29	-3	-2
COc1ccc(-c2cc(C(=O)N3CCCc4ccccc43)no2)cc1	14	10	-15
Cc1ccc(NC(=S)NNc2ncc(C(F)(F)F)cc2Cl)cc1	-2	8	1
COc1ccccc1N1CCN(S(=O)(=O)CCNC(=O)CC2CCCCC2)CC1	3	0	4
O=S(=O)(Nc1cccc2cccnc12)c1ccccc1	.	.	74*
CCOC(=O)c1c(CN2CCCCC2)oc2ccc(O)cc12	5	-1	3
CN(C)C1C(=O)C(C(N)=O)=C(O)[C@@]2(O)C(=O)C3=C(O)c4c(O)cccc4[C@@](C)(O)C3CC12 (stereo not given in full)	100*	100*	.
SMILES	ugtP null kill	RN4220 kill	BJeLR viability
CCc1ccc(OCCSc2nc3ccccc3n2CCC(=O)O)cc1	13	3	2
CCc1ccc(Nc2n[n+](-c3ccccc3)c(-c3c(Cl)cccc3Cl)s2)cc1	100*	100*	30
CC1CCN(S(=O)(=O)c2ccc(NC(=S)NC(=O)c3ccc(Cl)cc3)cc2)CC1	71	-7	10
CO[C@H]1C=CO[C@@]2(C)Oc3c(C)c(O)c4c(O)c(c(C=NN5CCN(C)CC5)c(O)c4c3C2=O)NC(=O)C(C)=CC=C[C@H](C)[C@H](O)[C@@H](C)[C@@H](O)[C@@H](C)[C@H](OC(C)=O)[C@@H]1C	.	.	6
Cc1nc2ccccc2nc1N1CCCC1	5	5	-7
COc1cccc(/C=C2\SC(=O)N(CCC(=O)NC3CCS(=O)(=O)C3)C2=O)c1 (stereo not given)	3	4	9
NC(=O)c1snnc1-c1ccccc1	-2	2	-3
CCCCC(=O)NC(c1ccc(N(C)C)cc1)c1ccc2cccnc2c1O (stereo not given)	.	.	57*
COc1cc2cc(CCCOC(=O)c3cc(OC)c(OC)c(OC)c3)oc(=O)c2cc1OC	-1	3	.
CC1=C(C(=O)O)N2C(=O)[C@@H](NC(=O)CCCC(=O)O)[C@H]2SC1	-2	4	-6
CC(=NN=C(N)SC1CC(=O)N(c2ccc(Cl)c(Cl)c2)C1=O)c1cccs1 (stereo not given)	99*	100*	.
CC(C)(C)NC(=O)C(c1cccs1)N(CC1CCCO1)C(=O)c1ccc(-c2ccccc2)[nH]1 (stereo not given)	-1	1	-15
COc1ccc(C=NNC(=O)c2cccc([N+](=O)[O-])c2)cc1OS(=O)(=O)c1ccccc1	-10	0	.
CC(C)CNC(=O)COc1ccc(Sc2ccc(OCC(=O)NCC(C)C)cc2)cc1	-2	0	15
Cc1ccc(NS(=O)(=O)c2ccc3c(c2)NC(=O)CCS3)c(C)c1	96*	98*	-1
O=C1N=c2ccccc2=C1c1c(O)n(-c2cccc(F)c2)[nH]c1=O	4	5	8
CNC(=S)NN=Cc1ccccc1Cl	-3	2	.
O=C(Nc1ccccc1O)c1ccc2c(c1)C(=O)N(Cc1ccco1)C2=O	-2	4	.
O=C(Nc1nnc(C2=COCCO2)o1)c1ccc(F)cc1	-5	16	0
Cc1cc(C)nc(NC(=O)/C=C/c2ccccc2Cl)n1	-16	3	-4
Cc1cc2c(OCC(O)CNC(C)(C)C)cccc2[nH]1 (stereo not given)	0	-3	-7
COc1ccc(Cc2c(Cl)ncnc2Cl)cc1	4	4	0
CN(N=Cc1ccc(Cl)cc1)c1ncc(Cl)cc1C(F)(F)F	98*	-11	.
CCN(CC)C(=O)C1CCCN(Cc2cccc(F)c2)C1 (stereo not given)	-2	0	9
Cc1cc(C(C)(C)C)cc(C)c1Cn1c2[n+](c3ccc(C(F)(F)F)cc31)CCCCC2	100*	101*	6
SMILES	ugtP null kill	RN4220 kill	BJeLR viability
O=C(Nc1ccc(S(=O)(=O)N2CCCC2)cc1)c1ccc(Br)o1	3	2	0
CC1=CC(=O)C(C(C)C)=C/C1=N/OS(=O)(=O)c1ccccc1	.	.	116*
CCc1cc(-c2n[nH]c(C)c2Oc2ccc(C(C)C)cc2)c(O)cc1O	99*	86*	-6
COc1cc(-c2[nH]ncc2CN(C)Cc2nonc2C)cc(OC)c1OC	11	4	0
Cc1nc(-c2ccc(S(=O)(=O)Nc3cccc(S(N)(=O)=O)c3)s2)cs1	8	1	0
O=C(CN1CCN(S(=O)(=O)c2ccccc2)CC1)NC(=O)NCc1ccccc1	4	0	2
C=C[C@]12CC[C@H](OC(C)=O)CC1=CCC1C2CC[C@@]2(C)C1CCC21OCCO1 (stereo not given in full)	92*	-5	.
Cc1c(Cl)cnc(NC(=O)CSc2nnnn2C)c1Cl	4	2	.
COc1ccc(C(=O)Nc2nc3ccccc3s2)c(OC)c1	.	.	53*
CCCCCC1CCC(c2ccc(/C(N)=N/O)cc2)CC1 (stereo not given)	100*	-5	-7
O=C(Nc1nc(-c2ccc(Cl)s2)cs1)c1cccs1	99*	54	1
O=C(CCC(=O)N1CCOc2ccc(Cl)cc21)N1CCN(c2ccccn2)CC1	-4	6	-14
Cc1ccc(-c2cc3ccccc3nc2N2CCCC2)cc1	89*	-3	14
CC1CN(C(NC(=O)C(C)(C)C)C(Cl)(Cl)Cl)CC(C)O1 (stereo not given)	5	3	6

Assay outcomes deposited in PubChem by several laboratories.
